Most compounds without a hit are left out; they make up all but 1.3% or so of the library.
Rv3671c inh – inhibits the M. tuberculosis serine protease Rv3671c; P9WHR9; inhibition, % at 5.96 µM; 0.048% of 320,000 active; AID 2606; in the data active = inhibition above about 38%;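 note: extracellular domain of Rv3671c used as enzyme; 0% = enzyme with DMSO and 100% = no enzyme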
Target sequence (P9WHR9 whole entry, looked up, the tested form may be a part): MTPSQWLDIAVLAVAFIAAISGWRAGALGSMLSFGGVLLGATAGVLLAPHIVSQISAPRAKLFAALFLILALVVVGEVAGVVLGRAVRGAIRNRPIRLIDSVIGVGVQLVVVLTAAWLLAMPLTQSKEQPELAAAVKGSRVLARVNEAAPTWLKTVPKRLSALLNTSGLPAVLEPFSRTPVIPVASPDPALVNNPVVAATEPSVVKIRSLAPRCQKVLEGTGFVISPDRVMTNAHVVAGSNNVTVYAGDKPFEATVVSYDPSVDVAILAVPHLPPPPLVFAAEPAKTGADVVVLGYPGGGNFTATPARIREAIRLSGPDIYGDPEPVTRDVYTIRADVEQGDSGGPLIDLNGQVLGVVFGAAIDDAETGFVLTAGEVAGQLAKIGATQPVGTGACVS
RecA intein inh – blocks M. tuberculosis RecA intein splicing; 0.75% of 290,000 active; P9WHJ3; cell-free RecA intein splicing, fluorescence; inhibition, % (concentration not given with the values); in the data active = inhibition above about 30%; inconclusive = no clear call, values can overlap the other calls;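 note: 0% = vehicle wells and 100% = reference inhibitor control wells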
BJeLR viability – BJeLR cell viability loss. inhibition, % (no concentration beside the values). BJeLR (HRASV12) viability, CellTiter-Glo ATP luminescence, 48 h. 0.17% of 300,000 active. AID 1554; in the data active = inhibition above about 50%; inconclusive = no clear call, values can overlap the other calls
PrP UTR inh – inhibition of PrP 5' UTR reporter expression; inhibition, % (no concentration beside the values); 0.35% of 340,000 active; cell-based PrP 5' UTR mRNA reporter, plate reader; in the data active = inhibition above about 52%; note: 0 = median of the neutral control wells
Mtb UGM inh – blocks M. tuberculosis UGM enzyme | P9WIQ1 | purified UGM, fluorescence polarization probe displacement | inhibition, % at 10 µM | 0.06% of 320,000 active; in the data active = inhibition above about 10%, passing the limit was not always enough; inconclusive = no clear call, values can overlap the other calls
FadD28 binding – inhibitors of Mycobacterium tuberculosis FadD28 bisubstrate binding; FadD28 bisubstrate probe binding, fluorescence polarization; inhibition, % at 12.5 µM; 0.22% of 360,000 active; in the data active = inhibition above about 8.5%, passing the limit was not always enough; inconclusive = no clear call, values can overlap the other calls
PrP 5UTR single – prion 5' UTR mRNA inhibition, cherry-pick retest; cell-based prion protein 5' UTR reporter, plate reader; inhibition, % at 2.5 µM; shares compounds with PrP UTR inh; 48% of 1,100 active; in the data active = inhibition above about 54%; inconclusive = no clear call, values can overlap the other calls
* = called active by the depositor.

Results for CC(C)=NNc1cnnc2ccc([N+](=O)[O-])cc12 ?
FadD28 binding: 1

How did COc1cccc(C(O)c2ncc(-c3ccccc3Cl)[nH]2)c1 (configuration not stated) do in these assays?
FadD28 binding: -3

Results for O=C(O)c1ccccc1-c1ncc(-c2ccccc2)o1 ?
Rv3671c inh: -1; RecA intein inh: -2; BJeLR viability: 3; PrP UTR inh: -38; Mtb UGM inh: 3; FadD28 binding: -1

Results for Cc1ccc2nc(-c3ccccc3)cn2c1 ?
Rv3671c inh: -4; RecA intein inh: 2; BJeLR viability: 36; PrP UTR inh: 87*; Mtb UGM inh: -1; FadD28 binding: -4; PrP 5UTR single: 85*

Results for O=C(COc1ccc(Br)cc1)N(Cc1nnc(-c2ccccc2Cl)o1)C1CC1 ?
FadD28 binding: -1

What do the screens show for `c1ccc(C(Nc2cccnc2)c2ccccc2)cc1`?
PrP UTR inh: 71*; FadD28 binding: -1; PrP 5UTR single: -13

How did CCCCn1c(N)c(N(CC(C)C)C(=O)c2c(CC)noc2C)c(=O)[nH]c1=O do in these assays?
Rv3671c inh: 10; RecA intein inh: 3; BJeLR viability: 1; PrP UTR inh: -11; Mtb UGM inh: -1; FadD28 binding: -2

How did CCN(CC)c1ccc(/C=C(/C#N)C(=O)NC(C)C)o1 do in these assays?
Rv3671c inh: -3; RecA intein inh: -9; BJeLR viability: 6; PrP UTR inh: 82*; Mtb UGM inh: -2; FadD28 binding: -1; PrP 5UTR single: -24

How did Cc1[nH]nc2c1C(C(C)C)C(C#N)=C(N)O2 (configuration not stated) do in these assays?
Rv3671c inh: -4; BJeLR viability: -2; PrP UTR inh: 10; Mtb UGM inh: 1; FadD28 binding: 0

What do the screens show for `C[C@@H]1COC(=O)[C@@H](Cc2ccc(F)cc2)C/C=C\C[C@H](CC(=O)N(CCO)Cc2ccccc2)C(=O)N1`?
Rv3671c inh: 5; PrP UTR inh: 85*; Mtb UGM inh: 3; FadD28 binding: -1; PrP 5UTR single: -14

How did CCN1C/C(=C/c2cccc([N+](=O)[O-])c2)C(=O)/C(=C/c2cccc([N+](=O)[O-])c2)C1 do in these assays?
Rv3671c inh: 1; PrP UTR inh: 66*; Mtb UGM inh: 0; FadD28 binding: -1; PrP 5UTR single: 61*

How did COc1ccc(CC(N)c2csc(NC(=O)C(c3ccccc3)c3ccccc3)n2)cc1 (configuration not stated) do in these assays?
FadD28 binding: -5

How did O=C(Nc1ccc2c(c1)OCO2)c1cc(C2CCCCN2S(=O)(=O)c2cccs2)on1 (configuration not stated) do in these assays?
FadD28 binding: -4

Results for CCOc1ccc(OCc2cccc(C(=O)O)c2)cc1 ?
Rv3671c inh: -4; RecA intein inh: 1; BJeLR viability: 55*; PrP UTR inh: 93*; Mtb UGM inh: 0; FadD28 binding: -1; PrP 5UTR single: 95*

Results for CCOC(=O)c1c(C)[nH]c(C(=O)OCCOc2ccccc2C)c1C ?
RecA intein inh: 0; BJeLR viability: -5; PrP UTR inh: 81*; FadD28 binding: -1; PrP 5UTR single: -60

What do the screens show for `O=C(c1cc([N+](=O)[O-])ccc1N1CCOCC1)N1CCN(c2ccccc2)CC1`?
Rv3671c inh: 8; RecA intein inh: -5; BJeLR viability: 56*; PrP UTR inh: 81*; Mtb UGM inh: 1; FadD28 binding: -2; PrP 5UTR single: 92*

How did O=C(Nc1cccc(Cl)c1)c1csc([C@H]2C[C@H](O)[C@@H](CO)O2)n1 do in these assays?
FadD28 binding: -2

What do the screens show for `COc1cc([N+](=O)[O-])ccc1NC(=S)NNC(=O)c1ccc2c(c1)OCO2`?
Rv3671c inh: 1; RecA intein inh: 1; BJeLR viability: 7; PrP UTR inh: -4; Mtb UGM inh: 5; FadD28 binding: inconclusive

Results for COc1cccc(N2CCN(C(=O)c3ccc(CS(=O)c4ccccc4C)o3)CC2)c1 (configuration not stated) ?
Rv3671c inh: 4; RecA intein inh: -1; BJeLR viability: 32; PrP UTR inh: 56*; Mtb UGM inh: 1; FadD28 binding: -2; PrP 5UTR single: 83*

What do the screens show for `COC(=O)[C@]1(Cc2ccccc2)N[C@H](CN(C)C(=O)c2ccc(F)cc2)[C@@H]2C(=O)N(Cc3ccccc3)C(=O)[C@@H]21`?
Rv3671c inh: 6; PrP UTR inh: -4; Mtb UGM inh: -7; FadD28 binding: 0

What do the screens show for `O=C(/C=C/c1cccs1)Nc1nc(-c2ccccc2)cs1`?
Rv3671c inh: -28; RecA intein inh: 11; BJeLR viability: -1; PrP UTR inh: -46; Mtb UGM inh: 0; FadD28 binding: -4

What do the screens show for `Cc1c(NC(=O)c2ccc(-c3cccc([N+](=O)[O-])c3)o2)c(=O)n(-c2ccccc2)n1C`?
Rv3671c inh: 1; RecA intein inh: 0; BJeLR viability: -6; PrP UTR inh: -37; Mtb UGM inh: 0; FadD28 binding: -4

Results for CCc1nc2ccc(C(=O)Nc3cccc(OCC(=O)N(C)C)c3)cn2c1N(C=O)Cc1ccc(OC)cc1 ?
FadD28 binding: -1

What do the screens show for `O=C(CSc1nnc(-c2ccncc2)o1)Nc1cc(Cl)ccc1C(=O)O`?
Rv3671c inh: -6; PrP UTR inh: -4; Mtb UGM inh: -2; FadD28 binding: -4

How did NC(=O)CC(NC(=O)Cc1cccc2ccccc12)c1ccc(NCc2ccc(F)cc2)c([N+](=O)[O-])c1 (configuration not stated) do in these assays?
Rv3671c inh: -51; RecA intein inh: 2; BJeLR viability: 2; PrP UTR inh: 75*; Mtb UGM inh: 3; FadD28 binding: -2; PrP 5UTR single: -27

Results for Cc1cc(NC2=CC(=O)C(=O)c3ccccc32)no1 ?
PrP UTR inh: 77*; FadD28 binding: 2; PrP 5UTR single: -2

What do the screens show for `CCC(=O)c1ccc(Oc2nc3c(c(=O)n(C)c(=O)n3C)n2CC)cc1`?
Rv3671c inh: 1; RecA intein inh: -1; BJeLR viability: -16; PrP UTR inh: 58*; Mtb UGM inh: -2; FadD28 binding: -2; PrP 5UTR single: 7

How did CC1(c2nnc(-c3ccncc3)o2)CC(c2ccccc2)=NO1 (configuration not stated) do in these assays?
Rv3671c inh: -1; RecA intein inh: -3; BJeLR viability: -2; PrP UTR inh: 6; Mtb UGM inh: 5; FadD28 binding: 0

How did Clc1ccccc1/C=C/c1nc(-c2ccccn2)no1 do in these assays?
Rv3671c inh: -5; RecA intein inh: 0; BJeLR viability: 20; PrP UTR inh: 55*; Mtb UGM inh: 2; FadD28 binding: -1; PrP 5UTR single: 61*

High-throughput results (PubChem BioAssay)
